Shiga inhibitor: A qHTS for Small Molecule Inhibitors of Shiga Toxin; Vero cells, Shiga toxin protein synthesis inhibition reporter; 290,000 compounds, 9.2% hits; inhibition, % at 38.7 µM; in the data active means inhibition mostly above about 28%, no sharp cut-off; inactive means mostly below about 43%; further: 0% is about no effect
FMDV inh: High Throughput Screening for Foot and Mouth Disease Virus Antivirals | FMDV antiviral cell-based qHTS | Potency, µM (series often up to 57.9 µM), without a hit: top-dose activity change, negative = inhibition, hits mostly inhibitors | 410,000 compounds, 1.2% hits | AID 1159524, 2015; calls by dose curve; tested in HEK293T cells; further: read-out not given here; potency means the concentration at half of the fitted maximal effect; on the % scale 0 is the no-effect control and ±100 the full control effect; nearly all actives have a fitted effect of over 45% in size
Lassa entry inh: qHTS for Inhibitors of binding or entry into cells for Lassa Virus; Lassa virus pseudotype entry inhibition, cell reporter; 300,000 compounds, 1.2% hits; AID 540256, 2011; Potency, µM (top dose mostly 37.9 µM), for the others: at the top dose activity change, negative = inhibition, hits mostly inhibitors; calls by dose curve; tested in HEK293 cells; further: potency means the concentration at half of the fitted maximal effect; on the % scale 0 is the no-effect control and ±100 the full control effect; nearly all actives have a fitted effect of over 50% in size
HCV inhibitor: qHTS Assay for Inhibitors of Hepatitis C Virus (HCV) | Huh7.5.1 HCVcc-Cre infection, luciferase reporter, 44 h | Potency, µM (highest dose often 41.8 µM), inactives show at the top dose activity change, negative = inhibition, hits mostly inhibitors | 340,000 compounds, 3.4% hits; active means well fitted inhibition curve with a large enough effect; inconclusive means small, poorly fitted or top-dose-only effect, or another doubt; inactive means no such curve, though single readings can be large or run the other way; further: potency means the concentration at half of the fitted maximal effect; on the % scale 0 is the no-effect control and ±100 the full control effect
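Cells seeded at 1,000/well and cultured 4 h, then compounds added followed by HCVcc-Cre virus (~0.5 moi). After 44 h further culture, luciferase substrate was added, plates held 15 min at room temperature, and luminescence read for 15 sec.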
Marburg entry inh: qHTS for inhibitors of binding or entry into cells for Marburg Virus. Marburg virus pseudotyped entry inhibition, cell reporter. Potency, µM (doses to about 37.8 µM), without a hit: top-dose activity change, negative = inhibition, most hits filed as inhibitors. 300,000 compounds, 1.8% hits; calls by dose curve; tested in HEK293 cells; further: potency means the concentration at half of the fitted maximal effect; on the % scale 0 is the no-effect control and ±100 the full control effect
Cycloheximide cs: Cycloheximide Counterscreen for Small Molecule Inhibitors of Shiga Toxin; cell reporter, cycloheximide protein synthesis inhibition counterscreen; max response, %; 300,000 compounds, 12% hits; AID 2314, 2010; in the data active means max response mostly above about 13%, no sharp cut-off; inactive means mostly below about 14%; further: read at 38.3 µM for the half of the compounds with a filed dose; 0% is about no effect
Active calls of the source: *; u = inconclusive; x = no result given; [ ] = another dose, or the depositor's remark. Compounds with a hit are over-represented: about 13% of the library has one in this group of screens.

SMILES | Shiga inhibitor | FMDV inh | Lassa entry inh | HCV inhibitor | Marburg entry inh | Cycloheximide cs
CCCNc1nc(Cl)nc(Nc2ccc(Cl)cc2)n1 | 8 | 10% | u | -26% | u | 15*
CC(=O)c1cccc(OCc2cc(C(=O)NC3CCN(Cc4ccccc4)CC3)no2)c1 | -8 | -29% | x | u | x | -3
CCCCn1c(CCn2nc(C)c(Br)c2C)n[nH]c1=S | 22 | 6% | -2% | -13% | 4% | 21
COc1cccc(Cn2cnc3c(sc4nc(C)cc(C)c43)c2=O)c1 | 2 | 21% | x | u | 10%[46.1 µM] | -7
CCOc1ccccc1NC(=O)Cc1coc2cc(C)ccc12 | 6 | -15% | -10% | -23% | -16%[46.1 µM] | 8
CC(C)(C)NC(=O)C(OC(=O)c1cccs1)c1ccccc1 (centres undefined) | 2 | 19% | x | -9% | x | 22*
C/C(CC(=O)Nc1ccc2ccccc2c1)=N\NC(=O)c1cnccn1 | 52* | 20% | -10% | 5% | 14% | 29*
CCCCc1ccc(-n2nc3ccc(NC(=O)c4cc5ccccc5o4)cc3n2)cc1 | x | 25µM* | 1%[46.1 µM] | x | x | x
Cc1csc(NC(=O)CN2C(=O)c3ccccc3S2(=O)=O)n1 | -23 | -17% | x | 13% | x | -2
COc1ccc(C(=O)C2CCCN(C(=O)c3n[nH]c4c3CCCC4)C2)cc1OC (centres undefined) | 30 | -13% | -5%[46.1 µM] | -12% | -22%[46.1 µM] | 16*
CC1CCC(Nc2ncnc3onc(-c4ccc(F)cc4)c23)CC1 (centres undefined) | x | -16% | 3%[46.1 µM] | x | x | x
O=C(CSc1nc2ccccc2s1)Nc1ncccn1 | 13 | 39% | 6% | 9% | -5%[46.1 µM] | 40*
O=C(COC(=O)c1cccc(S(=O)(=O)N2CCOCC2)c1)Nc1ncc(Cl)cc1Cl | x | -21% | x | 9% | x | x
CCOc1ccc(S(=O)(=O)N2CCCCC2)cc1NC(=O)CN1C(=O)NC(CC)(c2ccccc2)C1=O (centres undefined) | -8 | 0% | u | u | u | -1
CC(=O)Nc1sc(C)c(C)c1C(=O)OCC(=O)N(CC(C)C)c1c(N)n(Cc2ccccc2)c(=O)[nH]c1=O | x | -10% | 5% | 5µM* | 10%[46.1 µM] | x
CCCOC(=O)c1ccc(NC(=O)c2cccc(S(=O)(=O)N3CCN(C(C)=O)CC3)c2)cc1 | -13 | -29% | u | u | u | 1
O=C(O/N=C1\CCCc2ccccc21)c1cccc(Cl)c1 | 7 | 17% | 0% | 0% | -8% | 13*
CCC(C)C(NC(N)=O)C(=O)Nc1ccc(OCc2ccccc2)cc1 (centres undefined) | 26* | 6% | x | -19% | x | 22*
Cc1nc(NCc2ccccc2)sc1C(=O)Nc1ccccc1 | 50* | 30% | -10% | u | 19%[46.1 µM] | 26*
CNC(=O)c1ccc(-c2cc(C(F)(F)F)nn2C)s1 | 63* | 53% | x | 17% | x | 38*
O=C(NCc1cccc(Br)c1)C1CCN(C(=O)c2sccc2-n2cccc2)CC1 | x | 12% | x | x | -23%[46.1 µM] | x
COc1ccc(OCCCC(=O)Nc2ccc3c(c2)OCO3)cc1 | 17 | 4% | 27% | -16% | -17% | 1
CCc1ccc(-c2[nH]nc3nc(-c4ccc(OC)cc4)cc(C(=O)NCCCOC)c23)cc1 | x | 1% | -2%[46.1 µM] | x | x | x
COCCN1CCN(C(=O)C2CCC(=O)N(Cc3ccccc3OC)C2)CC1 (centres undefined) | 26 | 0% | -14% | -5% | 9% | -6
Cc1cc(=O)oc2cc(NC(=O)c3cc4ccccc4o3)ccc12 | 80 | x | x | -15% | 3% | 20
Cc1ccc2nc(-c3ccc(NC(=O)CSc4nccc(=O)[nH]4)cc3)sc2c1 | 117* | 19% | u | 8% | u | 37*
COc1cc(C#Cc2c(-c3cncn3C)n(C)c3ccc(-c4cnc(N5CCOCC5)nc4)cc23)cc(OC)c1 | x | 20% | x | 15% | x | x
Cc1ccc(NC(=O)c2cccc(OCc3c(C)noc3C)c2)cc1 | 39 | 10% | 7% | u | u | 29*
CCC(=O)Nc1ccc(S(=O)(=O)Nc2cccnc2)cc1 | -18 | x | 12% | 4% | 8% | -3
COc1cccc(NC(=O)c2nc(SC)ncc2Cl)c1 | 29 | -3% | 0%[46.1 µM] | 12% | 24%[46.1 µM] | 9
